Experimental data published in PubChem BioAssay AID1159580 (chemical genetic matrix, 2015).
Among all 5,500 compounds or so, about 2,000 (36%) were called active. Another 18% or so got no clear call; they are omitted. The list shows a part of the results. Unmarked numbers belong to inactive results. Cut-off read from the data, not from the text of the source: active = normalized growth mostly below about 0.91 (no sharp cut-off); inconclusive = no clear call, values can overlap the other calls; inactive = mostly above about 0.92.

Test: chemical genetic growth profiling, strain panel (AID 1159580);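 note: tested at 20 µM; growth read once vehicle control cultures reached saturation at 30 °C; 1 = growth at the plate median or of vehicle wells; lower values mean less growth of the strain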
Conditions: growth OD

CC1CC2C3CC(F)C4=CC(=O)C=CC4(C)C3(F)C(O)CC2(C)C1C(=O)COC(=O)C(C)(C)C (stereo not given)
normalized growth (S. cerevisiae deletion strains, locus YBR021W, strain FUR4, active compounds read low): 0.903 | normalized growth (S. cerevisiae deletion strains, locus YBR229C, strain ROT2, active compounds read low): 0.997 | normalized growth (S. cerevisiae deletion strains, locus YCL029C, strain bik1, active compounds read low): 1.05 | normalized growth (S. cerevisiae deletion strains, locus YDL035C, strain GPR1, active compounds read low): 0.871 | normalized growth (S. cerevisiae deletion strains, locus YDL074C, strain BRE1, active compounds read low): 0.879 | normalized growth (S. cerevisiae deletion strains, locus YDL101C, strain DUN1, active compounds read low): 1.01 | normalized growth (S. cerevisiae deletion strains, locus YDL134C, strain PPH21, active compounds read low): 0.873 (active) | normalized growth (S. cerevisiae deletion strains, locus YDL185W, strain tfp1, active compounds read low): 1.01 | normalized growth (S. cerevisiae deletion strains, locus YDL192W, strain arf1, active compounds read low): 0.997 | normalized growth (S. cerevisiae deletion strains, locus YDR101C, strain arx1, active compounds read low): 1.02 | normalized growth (S. cerevisiae deletion strains, locus YDR150W, strain NUM1, active compounds read low): 0.977 | normalized growth (S. cerevisiae deletion strains, locus YDR162C, strain NBP2, active compounds read low): 0.867 | normalized growth (S. cerevisiae deletion strains, locus YDR318W, strain mcm21, active compounds read low): 1.01 | normalized growth (S. cerevisiae deletion strains, locus YDR388W, active compounds read low): 1.04 | normalized growth (S. cerevisiae deletion strains, locus YDR502C, strain sam2, active compounds read low): 1.02 | normalized growth (S. cerevisiae deletion strains, locus YEL061C, strain CIN8, active compounds read low): 0.973 | normalized growth (S. cerevisiae deletion strains, locus YER110C, active compounds read low): 1.04 | normalized growth (S. cerevisiae deletion strains, locus YER155C, strain BEM2, active compounds read low): 1.04 | normalized growth (S. cerevisiae deletion strains, locus YER167W, strain BCK2, active compounds read low): 0.992 | normalized growth (S. cerevisiae deletion strains, locus YGL078C, strain dbp3, active compounds read low): 1.02 | normalized growth (S. cerevisiae deletion strains, locus YGL086W, strain mad1, active compounds read low): 0.96 | normalized growth (S. cerevisiae deletion strains, locus YGL248W, strain PDE1, active compounds read low): 0.927 | normalized growth (S. cerevisiae deletion strains, locus YGR078C, strain PAC10, active compounds read low): 0.92 | normalized growth (S. cerevisiae deletion strains, locus YGR135W, strain pre9, active compounds read low): 0.957 | normalized growth (S. cerevisiae deletion strains, locus YGR252W, strain gcn5, active compounds read low): 0.849 | normalized growth (S. cerevisiae deletion strains, locus YHR030C, strain SLT2, active compounds read low): 0.989 | normalized growth (S. cerevisiae deletion strains, locus YHR079C, strain IRE1 (second series), active compounds read low): 1.03 | normalized growth (S. cerevisiae deletion strains, locus YHR094C, strain hxt1, active compounds read low): 1.04 | normalized growth (S. cerevisiae deletion strains, locus YHR129C, strain ARP1, active compounds read low): 0.964 | normalized growth (S. cerevisiae deletion strains, locus YHR200W, strain rpn10, active compounds read low): 1.01 | normalized growth (S. cerevisiae deletion strains, locus YIL066C, strain RNR3, active compounds read low): 0.852 (active) | normalized growth (S. cerevisiae deletion strains, locus YIL073C, strain SPO22, active compounds read low): 0.954 | normalized growth (S. cerevisiae deletion strains, locus YIL125W, strain kgd1, active compounds read low): 1.02 | normalized growth (S. cerevisiae deletion strains, locus YIR030C, strain dcg1, active compounds read low): 1.03 | normalized growth (S. cerevisiae deletion strains, locus YJL095W, strain BCK1, active compounds read low): 0.989 | normalized growth (S. cerevisiae deletion strains, locus YJL134W, strain LCB3, active compounds read low): 1.01 | normalized growth (S. cerevisiae deletion strains, locus YJL168C, strain set2, active compounds read low): 1.01 | normalized growth (S. cerevisiae deletion strains, locus YJL187C, strain SWE1 (second series), active compounds read low): 0.934 | normalized growth (S. cerevisiae deletion strains, locus YJR043C, strain POL32, active compounds read low): 0.892 | normalized growth (S. cerevisiae deletion strains, locus YKL009W, strain mrt4, active compounds read low): 1.03 | normalized growth (S. cerevisiae deletion strains, locus YKL068W, active compounds read low): 1.02 | normalized growth (S. cerevisiae deletion strains, locus YKL085W, strain MDH1 (second series), active compounds read low): 1.01 | normalized growth (S. cerevisiae deletion strains, locus YKL085W, strain MDH1, active compounds read low): 1.01 | normalized growth (S. cerevisiae deletion strains, locus YKR001C, strain vps1, active compounds read low): 0.987 | normalized growth (S. cerevisiae deletion strains, locus YLR039C, strain RIC1, active compounds read low): 0.804 | normalized growth (S. cerevisiae deletion strains, locus YLR058C, strain SHM2, active compounds read low): 0.981 | normalized growth (S. cerevisiae deletion strains, locus YLR102C, strain apc9, active compounds read low): 1.03 | normalized growth (S. cerevisiae deletion strains, locus YLR262C, strain YPT6, active compounds read low): 0.872 | normalized growth (S. cerevisiae deletion strains, locus YLR268W, strain sec22, active compounds read low): 0.985 | normalized growth (S. cerevisiae deletion strains, locus YLR330W, strain CHS5, active compounds read low): 0.967 | normalized growth (S. cerevisiae deletion strains, locus YLR342W, strain FKS1 (second series), active compounds read low): 0.758 (active) | normalized growth (S. cerevisiae deletion strains, locus YLR371W, strain rom2, active compounds read low): 1.03 | normalized growth (S. cerevisiae deletion strains, locus YLR418C, strain cdc73, active compounds read low): 0.953 | normalized growth (S. cerevisiae deletion strains, locus YML016C, strain PPZ1, active compounds read low): 0.951 | normalized growth (S. cerevisiae deletion strains, locus YML032C, strain rad52, active compounds read low): 1.03 | normalized growth (S. cerevisiae deletion strains, locus YML124C, strain tub3, active compounds read low): 1.02 | normalized growth (S. cerevisiae deletion strains, locus YMR078C, strain ctf18, active compounds read low): 1.04 | normalized growth (S. cerevisiae deletion strains, locus YMR223W, strain ubp8, active compounds read low): 0.965 | normalized growth (S. cerevisiae deletion strains, locus YMR307W, strain GAS1, active compounds read low): 0.922 | normalized growth (S. cerevisiae deletion strains, locus YNL067W, strain RPL9B, active compounds read low): 0.989 | normalized growth (S. cerevisiae deletion strains, locus YNL128W, strain TEP1, active compounds read low): 0.908 | normalized growth (S. cerevisiae deletion strains, locus YNL233W, strain BNI4, active compounds read low): 0.919 | normalized growth (S. cerevisiae deletion strains, locus YNL250W, strain rad50, active compounds read low): 1.01 | normalized growth (S. cerevisiae deletion strains, locus YNL271C, strain bni1, active compounds read low): 1.02 | normalized growth (S. cerevisiae deletion strains, locus YNL298W, strain CLA4, active compounds read low): 1.01 | normalized growth (S. cerevisiae deletion strains, locus YNL307C, strain MCK1, active compounds read low): 1.03 | normalized growth (S. cerevisiae deletion strains, locus YNL322C, strain KRE1, active compounds read low): 0.984 | normalized growth (S. cerevisiae deletion strains, locus YNR052C, strain pop2, active compounds read low): 1.01 | normalized growth (S. cerevisiae deletion strains, locus YOL006C, strain TOP1, active compounds read low): 0.509 (active) | normalized growth (S. cerevisiae deletion strains, locus YOL012C, strain htz1): 1.01 | normalized growth (S. cerevisiae deletion strains, locus YOL147C, strain pex11, active compounds read low): 1.03 | normalized growth (S. cerevisiae deletion strains, locus YOR061W, strain CKA2, active compounds read low): 0.878 (active) | normalized growth (S. cerevisiae deletion strains, locus YOR069W, strain VPS5, active compounds read low): 0.991 | normalized growth (S. cerevisiae deletion strains, locus YOR136W, strain idh2, active compounds read low): 1.02 | normalized growth (S. cerevisiae deletion strains, locus YOR144C, strain elg1, active compounds read low): 1.03 | normalized growth (S. cerevisiae deletion strains, locus YOR184W, strain ser1, active compounds read low): 0.974 | normalized growth (S. cerevisiae deletion strains, locus YOR316C, strain cot1, active compounds read low): 1.03 | normalized growth (S. cerevisiae deletion strains, locus YPL055C, strain LGE1, active compounds read low): 0.843 | normalized growth (S. cerevisiae deletion strains, locus YPL241C, strain CIN2, active compounds read low): 0.992 | normalized growth (S. cerevisiae deletion strains, locus YPR119W, strain clb2, active compounds read low): 1.03 | normalized growth (S. cerevisiae deletion strains, locus YPR141C, strain kar3, active compounds read low): 1.02 | normalized growth (S. cerevisiae deletion strains, locus YPR163C, strain tif3, active compounds read low): 1.03 | normalized growth (S. cerevisiae deletion strains, locus YPR167C, strain met16, active compounds read low): 1.01 | normalized growth (S. cerevisiae deletion strains, strain wtn01, active compounds read low): 0.983 | normalized growth (S. cerevisiae strains, strain wild type, active compounds read low): 0.876 (active)
